The entries come from a sample that favours hits as a whole.
Pf apPOL inh – Pf-apPOL DNA polymerase inhibition. Recombinant Pf-apPOL, molecular beacon fluorescence, 1.5 h. inhibition, % at 10 µM. 0.25% of 210,000 active
mHTT-CaM PPI inh – disrupts binding of mutant huntingtin to calmodulin; P42858; AlphaScreen His-mHTT/GST-CaM binding, luminescence; inhibition, % at 15 µM; 3.6% of 190,000 active; AID 1671202;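 note: 0% = both proteins with DMSO and 100% = one protein alone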
Starred values were filed as active, the others as inactive; i = inactive; · = not tested or not shown. Cut-off read from the data, not from the text of the source: active = inhibition above about 50%; inactive = the rest.

SMILES	Pf apPOL inh	mHTT-CaM PPI inh
Cc1ccc(N=C2C(=O)Nc3cc(Br)c(C)cc32)cc1	-1	55*
CNS(=O)(=O)c1cc(-c2nnc(NCc3nc4ccccc4[nH]3)c3ccccc23)ccc1C	-8	34
COc1ccc(-c2nnc3n2N=C(c2ccc(Cl)cc2)CS3)cc1	-4	14
COc1ccc(N=C2C(=O)Nc3ccccc32)c([N+](=O)[O-])c1	1	11
Cc1ccc(S(=O)(=O)N=C2C=C(C(C)C)C(=O)C(C(C)C)=C2)cc1	1	-4
c1cc(CNc2ccc3c(c2)CCC3)ccn1	-3	35
CCc1ccc(C2C(C#N)=C(SCC(=O)c3cccc([N+](=O)[O-])c3)NC(C)=C2C(C)=O)cc1 (stereo unspecified)	-3	45
COCCn1cc2c3c(cccc31)CN(C(=O)COc1ccc(F)cc1)CC2	-2	56*
COc1cccc(-c2nc(C3CCN(C(=O)c4cccc(C)c4)CC3)no2)c1	6	6
CC(=O)Nc1ccc(S[C@@H](CCN2CC[C@H](C(C)(C)C)CCC2=O)c2ccccc2)cc1	-1	61*
O=C(Nc1cccc(Cl)c1)c1cccc(-c2cnc(N3CCCC3)nc2)c1	0	-4
Cc1ccc(C(=O)O)cc1-c1ccc(/C=C/[N+](=O)[O-])o1	8	30
C#CCOc1c(I)cc(/C=C2\NC(=O)NC2=O)cc1OC	-5	41
Cn1nc(COc2ccccc2)c2c1CCN(Cc1ccoc1)C2	2	67*
Cc1cccc(N2CCN(C(=O)c3ccc(F)cc3)CC2)c1C	-3	-5
O=C(O)c1cc2ncc(Br)cn2n1	69*	4
Cc1nnc(N2C(=O)C(O)=C(C(=O)c3ccco3)C2c2cccc([N+](=O)[O-])c2)s1 (stereo unspecified)	-5	1
CC[C@@]1(O)C(=O)OCc2c1cc1n(c2=O)Cc2cc3c(CN(C)C)c(O)ccc3nc2-1	84*	·
CC(C)Cc1nc(SCC(=O)Nc2ccccc2)n[nH]1	2	-4
COc1ccc(CNC(=O)C2(C)CCCN(C(=O)COc3cccc(C)c3)C2)cc1 (stereo unspecified)	6	5
Cc1ccc([N+](=O)[O-])cc1NC(=O)c1cccc(C(=O)Nc2cc([N+](=O)[O-])ccc2C)n1	67*	2
NC(=O)c1cc2cc(Br)ccc2oc1=O	-4	3
COc1ccc2nc(SC(=O)c3ccccc3Cl)nc(C)c2c1	-7	99*
NS(=O)(=O)c1ccc(Nc2nc(-c3ccncc3)cs2)cc1	-1	5
COc1ccc(-c2csc(Nc3ccc(S(N)(=O)=O)cc3)n2)cc1OC	-6	50*
SMILES	Pf apPOL inh	mHTT-CaM PPI inh
Cc1cc(-c2nnc(NC(=O)C(C)(C)Oc3ccc(Cl)cc3)o2)c(C)o1	-136	98*
CC1(C)CC(=O)C2=C(C1)N(c1ccc(Br)cc1)C(N)=C(C#N)C2c1cccs1 (stereo unspecified)	-3	42
O=C(NCc1ccccc1F)c1cc2n(n1)CCCN(Cc1ccc(Cl)cc1)C2=O	0	6
O=[N+]([O-])c1ccccc1S(=O)(=O)N1CCc2ccccc21	-2	3
Cc1[nH]c2ccc(Br)cc2c(=O)c1CN1CCOCC1	-1	-1
N#CC1=C(SCC(=O)NCc2ccccc2)NC(=O)CC1c1cccc([N+](=O)[O-])c1 (stereo unspecified)	-11	-10
Cc1ccccc1OCC(=O)Nc1ccc(-c2nc3ncccc3o2)cc1	-7	2
COc1ccc(C2C(C(=O)Nc3ccc4c(c3)OCO4)CC(=O)N2c2ccc(OC)cc2)cc1 (stereo unspecified)	-8	12
CCN1CCN(C/C=C/c2ccc(N(C)C)cc2)CC1	-2	32
COc1cccc(C=Nc2cc(C)cc(C)c2O)c1O	-4	50*
Cc1cccc(CN2CCN(C3CCN(C(=O)Nc4ccc(F)cc4F)CC3)C2=O)c1	2	2
CCCN1C(=O)S/C(=C/c2cn(CC(=O)N3CCOCC3)c3ccccc23)C1=O	-2	19
CS(=O)(=O)N(Cc1ccc(C(=O)Nc2ccc(F)cc2)cc1)c1ccccc1	50*	-5
C#CCN1C(=O)C(O)(CC(=O)c2ccc3c(c2)CCCC3)c2ccccc21 (stereo unspecified)	-6	14
Cc1ccc2[nH]cc(CCNC(=O)CC3CCN(C(=O)c4ccccc4Cl)CC3)c2c1	1	79*
CCC(=O)N1CCc2ccc(C(=O)N3CCCCCC3)cc21	0	0
COc1ccc(/C=C2\SC(=O)N(CN3CCCCC3)C2=O)c(OC)c1	-9	6
Cc1cccc(CC(=O)N2CCc3c(c(-c4nc(Cc5ccccc5)no4)nn3C)C2)c1	-1	11
CCc1ccc(NC(=O)CSC2N=CN=N2)cc1 (stereo unspecified)	2	-1
CCCCNc1nc(SCC(=O)c2ccc(O)c(O)c2)nc2ccccc12	-5	64*
CCOc1ccc(CN2CCc3nc(N4CCC(C)CC4)ncc3C2)cc1	-4	27
O=C(Nc1ccc(Cl)c(Cl)c1)c1cc(S(=O)(=O)NC2CCCCC2)ccc1F	-4	78*
CCOC(=O)C(=O)N1CCC(Cc2ccc(C(F)(F)F)cc2)CC1	-11	-4
CCN1CCN(c2ncc3c(n2)CCN(Cc2ccccc2)C3)CC1	-5	55*
Cc1ccc(F)cc1S(=O)(=O)N1CCN(c2ccc(N3CCOCC3)nn2)CC1	-4	-7
SMILES	Pf apPOL inh	mHTT-CaM PPI inh
Cn1ccc2c(N3CCCCCC3)cc3c(c21)C1CCC3C1 (stereo unspecified)	-3	63*
COc1ccccc1CNC(=O)c1ccc(N(C)S(=O)(=O)c2ccccc2)cc1	7	-2
COc1cccc(C2C3=C(Nc4ncnn42)c2ccccc2OC3c2ccccc2Cl)c1 (stereo unspecified)	-8	58*
CC1CCN(CCNc2ccc(-c3nc(-c4ccc(F)cc4)no3)cn2)CC1	-4	51*
COCCCNC(=O)N1CCc2cn(CCOC)c3cccc(c23)C1	-1	4
N#Cc1c(Nc2ccc(F)cc2)sc2c(O)cc(=O)[nH]c12	-3	51*
Cc1nc2c(C(=O)NC3CC3)cnn2c(C)c1Cc1cccc(Cl)c1	-8	97*
O=C(O)c1cc(-c2ccccc2)nc2ccccc12	-1	-2
COc1ccccc1/C=C/CN1CCN(c2ccc([N+](=O)[O-])cc2)CC1	-3	53*
CC1CN(S(=O)(=O)c2ccc(C(=O)Nc3nnc(-c4ccno4)o3)cc2)CC(C)O1 (stereo unspecified)	19	42
CCOC(=O)Oc1cc2oc(=O)sc2cc1Br	7	22
COc1ccc(/C=C2\C(=O)Nc3ccc(Br)cc32)cc1	-3	48
O=C1CC(c2ccccc2Cl)CC2=C1C(c1ccc(F)cc1)Nc1ccccc1N2 (stereo unspecified)	-2	57*
O=C(N1CCN(c2cccc(Cl)c2)CC1)C1(S(=O)(=O)c2ccc(Cl)cc2)CC1	-5	13
Cc1ccc2c(Nc3ccc(F)cc3C)c(-c3nc(C)no3)cnc2n1	-4	58*
Cc1cc(NC(=O)CSc2nnc(Cc3c(C)[nH]c(=O)[nH]c3=O)o2)no1	-2	-20
CC(C)(C)NC(=O)C1CCN(c2ccc(F)c(F)c2)C1=O (stereo unspecified)	2	-2
O=C(Nc1cccc(Cl)c1)Nc1cccc2cccnc12	-5	-2

From PubChem BioAssay
